In the library only some 19% were active in any assay of this set; here they are far more common.
IL-1B inflam inh: qHTS for Inhibitors of Inflammasome Signaling: IL-1-beta AlphaLISA Primary Screen; 360,000 compounds, 4.7% hits; activity change, % at 57.5 µM; THP-1 LPS/ATP IL-1B secretion, AlphaLISA, 16 h; active compounds read low; AID 743279, 2014; in the data active = activity change below about -50%; inconclusive = mostly about -30% to -49%
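THP-1 cells pretreated 1 hr with compounds (up to 57.5 uM final), then stimulated with LPS (250 ng/mL final) plus ATP (1.25 mM final); secreted IL-1B measured by AlphaLISA after 16 hr, decreased signal indicating inhibition.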
ELG1 DNA repair: qHTS screen for small molecules that inhibit ELG1-dependent DNA repair in human embryonic kidney (HEK293T) cells expressing luciferase-tagged ELG1 | HEK293T ELG1-luciferase reporter, luminescence, 16 h; DNA damage induced by 5-fluorouridine | 330,000 compounds, 2.3% hits | Potency, µM (titrated, usually from 46.1 µM), for the others: at the top dose activity change, negative = inhibition, usual class: inhibitors; note: potency is the fitted concentration of half-maximal effect; nearly all actives have a fitted effect of over 55% in size
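5-Fluorouridine DNA damage + compound/DMSO, 2,000 cells/well, 16 h, 37 °C/5% CO2. ONE-Glo, 30 min RT, luminescence. Readout = decrease in reporter signal.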
Giardia kill: Small Molecules that selectively kill Giardia lamblia: qHTS. Giardia lamblia trophozoite viability. activity change, % at 7.66 µM, hits read low. 340,000 compounds, 0.15% hits; in the data active = activity change below about -80%; inconclusive = between about -30% and that limit;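 note: parasites exposed to compound for two days anaerobically before the ATP read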
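Trophozoites 100 cells/well + cpd; 48 hrs, 37 deg C, anaerobic. ATPLite 1-Step added, 15-30 min RT, luminescence read (ATP-based viability).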
TDP1 block: qHTS Assay for Inhibitors of Tyrosyl-DNA Phosphodiesterase (TDP1); Tyrosyl-DNA phosphodiesterase 1 (Homo sapiens), Q9NUW8; recombinant TDP1, AlphaScreen DNA substrate cleavage; Potency, µM (series often up to 130 µM), for the others: top-dose activity change, negative = inhibition, most hits filed as inhibitors; 350,000 compounds, 0.28% hits; note: potency is the fitted concentration of half-maximal effect; nearly all actives have a fitted effect of over 40% in size
Target sequence (Q9NUW8 whole entry, looked up): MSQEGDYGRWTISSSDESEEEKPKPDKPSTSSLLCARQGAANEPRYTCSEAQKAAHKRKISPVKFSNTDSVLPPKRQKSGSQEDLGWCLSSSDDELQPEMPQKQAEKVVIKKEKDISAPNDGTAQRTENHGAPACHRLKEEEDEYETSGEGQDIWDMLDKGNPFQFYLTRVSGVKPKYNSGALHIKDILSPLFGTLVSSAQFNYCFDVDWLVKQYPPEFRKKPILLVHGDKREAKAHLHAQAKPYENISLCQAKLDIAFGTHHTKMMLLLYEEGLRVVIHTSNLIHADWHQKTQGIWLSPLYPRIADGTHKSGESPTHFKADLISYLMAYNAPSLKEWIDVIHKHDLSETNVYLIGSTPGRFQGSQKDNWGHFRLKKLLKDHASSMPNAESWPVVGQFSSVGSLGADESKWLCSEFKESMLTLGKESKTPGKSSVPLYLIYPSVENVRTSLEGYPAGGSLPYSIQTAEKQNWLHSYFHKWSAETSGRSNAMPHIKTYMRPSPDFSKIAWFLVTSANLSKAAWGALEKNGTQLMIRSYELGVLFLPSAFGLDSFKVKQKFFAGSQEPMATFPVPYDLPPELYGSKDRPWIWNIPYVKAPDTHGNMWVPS
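AlphaScreen read-out: signal falls as enzyme removes the 3' tyrosine-FITC from a 5'-biotinylated DNA oligo (15 nM, 5 min, RT). Enzyme was E. coli-made recombinant Tdp1 at 1 nM, exposed to compound for 15 min beforehand; beads 10 ug/ml, 10 min.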
DT40 TDP1 no CPT: qHTS for Inhibitors of human tyrosyl-DNA phosphodiesterase 1 (TDP1): qHTS in cells in absence of CPT | DT40 Tdp1-/- hTDP1 cells, no CPT, ATP luminescence, 48 h | Potency, µM (highest dose often 46.2 µM), for inactives: at the top dose activity change, negative = growth inhibition, usual class: inhibitors | 420,000 compounds, 15% hits | AID 686978, 2013; note: potency is the fitted concentration of half-maximal effect; nearly all actives have a fitted effect of over 55% in size
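A cellular qHTS used chicken DT40 cells lacking endogenous Tdp1 but carrying stably transfected human TDP1. Compounds were applied without camptothecin, and cell growth kinetics were judged by ATP-dependent luminescence after ≥48 hr.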
DT40 TDP1 CPT: qHTS for Inhibitors of human tyrosyl-DNA phosphodiesterase 1 (TDP1): qHTS in cells in presence of CPT; Potency, µM (highest dose often 46.2 µM), without a hit: at the top dose activity change, negative = growth inhibition, hits mostly inhibitors; 420,000 compounds, 12% hits; chicken DT40 Tdp1-/-;hTDP1 cells + 20 nM CPT, ATP luminescence, 48 h; note: potency is the fitted concentration of half-maximal effect; nearly all actives have a fitted effect of over 55% in size
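Cell growth measured by CellTiter-Glo luminescence after a minimum 48 h, 37 C compound exposure with 20 nM CPT in Tdp1-knockout DT40 cells stably expressing hTDP1, seeded 400/well; qHTS titration format.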
* marks the source's active call; other numbers are inactive results; i = inactive; ? = inconclusive; nt = no result shown. Unless noted, calls come from the whole dose curve; as a rule, active = well fitted curve in the direction sought with a large enough effect; inconclusive = small, poorly fitted or top-dose-only effect, or another doubt; inactive = no such curve, though single readings can be large; an effect the other way counts as inactive or inconclusive. % is set by controls: 0 for no effect and ±100 for the full control effect.

SMILES | IL-1B inflam inh | ELG1 DNA repair | Giardia kill | TDP1 block | DT40 TDP1 no CPT | DT40 TDP1 CPT
COc1ccc(NC(=O)C2CCN(S(=O)(=O)c3ccc4c(c3)NC(=O)CO4)CC2)cc1 | -2 | 2% | -21 | 1% | -4% | -1%
Cn1cc(CN2CCN(CC(C)(C)C)C(CCO)C2)c2ccccc21 (centres undefined) | ? | -4% | 13 | 4% | ? | -3%
CCn1c(SCC(=O)N2CCC(C)CC2)nnc1-c1ccccc1O | nt | nt | nt | 0% | -28% | -17%
Nc1ncnc2c1c(-c1ccc(Oc3ccccc3)cc1)cn2C1CCCC1 | 56 | ? | 1 | 18% | 18µM* | ?
O=C(N/N=C/c1cccnc1)c1ccc(F)cc1 | -11 | ? | -7 | nt | -12% | 2%
CCN(CC)CC(=O)Nc1c(C#N)cnn1-c1ccccc1 | 25 | 12% | 12 | nt | 13% | 13%
O=C(NCCCN1CCCCCC1)C(c1ccccc1)C1CCCCC1 (centres undefined) | nt | nt | nt | ? | 16µM* | ?
CCOC(=O)C(C)Nc1ncnc2onc(C)c12 (centres undefined) | nt | nt | nt | 9% | -15% | 11%
O=C(COC(=O)CCc1c[nH]c2ccccc12)Nc1ccc([N+](=O)[O-])cc1 | 43 | 3% | -13 | 6% | -21% | -11%
CCN1CCN(CCOc2ccccc2-c2ccccc2)CC1 | -15 | -3% | -8 | -10% | -24% | ?
COc1cccc(C(C)(O)c2nc(-c3ccc(Cl)cc3)cs2)c1 (centres undefined) | 11 | nt | nt | nt | ? | ?
CN(C)S(=O)(=O)c1cccc(NC(=O)CSc2nnnn2-c2ccccc2)c1 | -2 | ? | 11 | 1% | 23µM* | 15µM*
Nn1cnc2c(c1=O)C1(CCCCC1)Cc1ccccc1-2 | 0 | -4% | -5 | 11% | 8.2µM* | 9.2µM*
Cc1cc(C)c(S(=O)(=O)N2CCCCC2CCNC(=O)C(=O)NCC2CCCO2)c(C)c1 (centres undefined) | 4 | 4% | -8 | 5% | ? | ?
COc1ccc(/C(N)=N/OC(=O)c2ccc3c(c2)OCO3)cc1OC | -62* | ? | -6 | 2% | ? | 21µM*
CCCC(=O)NNc1c2ccccc2nc2ccccc12 | -18 | 3% | 3 | 6% | ? | -11%
Cc1ccc(S(=O)(=O)CCC(=O)Nc2ccc(Br)cc2)cc1 | -13 | 7% | -4 | nt | -12% | ?
Cc1cc(Br)c2c(c1)[C@](O)(c1cn(C)c3ccccc13)C(=O)N2C | -9 | nt | nt | nt | 23µM* | 16µM*
OC1c2cc(Br)ccc2N=C2CCCN21 (centres undefined) | -97* | ? | -1 | nt | 18µM* | 12µM*
CC1CCN(c2ccc3c(c2)S(=O)(=O)c2cccc(C(=O)NCc4cccc(F)c4)c2C3=O)CC1 | 8 | ? | -17 | 0% | 18µM* | ?
COc1ccc(CCNC(=O)C(=O)NCc2ccccc2)cc1OC | 32 | 15% | -9 | -3% | 5.2µM* | 5.2µM*
